Structures are written as SMILES. Several values for one entry are separate records, joined by “and”; a condition that tells them apart may be missing. Equal values may be shown once. Where a name gives a salt, the structure may show the parent alone. ± gives the standard deviation of the averaged measurements. Over roughly 1,900 compounds, “relative cell viability (CellTiter-Glo), compound alone” has its median near 1; the lowest 2% begin near 0.16. Many of the other results were omitted from the sample, so the lowest values are more common in it than they were.

This experiment relates to Hep3B. As to the kind of experiment: relative cell viability (CellTiter-Glo), compound alone (fraction); higher = more viable cells (less growth inhibition). Conditions: cabozantinib 0 µM; 4 days. (In general: In ATP-based viability assays light output follows the ATP content of the culture.)
The molecule `c1ccc(NCc2ccc(CNc3ccccn3)cc2)nc1` came in with a relative cell viability of 1.09 ± 0.085.

For the molecule `COc1cc([C@@H]2c3cc4c(cc3[C@@H](O[C@@H]3O[C@@H]5CO[C@@H](C)O[C@H]5[C@H](O)[C@H]3O)[C@H]3COC(=O)[C@H]23)OCO4)cc(OC)c1O` [Etoposide], the relative cell viability turned out to be 1.22 ± 0.11.

Molecule `COc1cc([C@@H]2c3cc4c(cc3[C@@H](O[C@@H]3O[C@@H]5CO[C@@H](c6cccs6)O[C@H]5[C@H](O)[C@H]3O)[C@H]3COC(=O)[C@H]23)OCO4)cc(OC)c1O` [Teniposide] gave a relative cell viability of 0.113 ± 0.0088. The figure for `COc1cccc(C=NCCN=Cc2cccc(OC)c2[O-])c1[O-].[Cl-].[Mn+3]` is 1.04 ± 0.041.

Take `COc1ccc(-c2ccc3ncc4c(c3c2)n(-c2ccc(N3CCNCC3)c(C(F)(F)F)c2)c(=O)n4C)cn1`: the relative cell viability amounted to 0.202 ± 0.013. The figure for `Nc1ccc(-c2ccc3ncc4ccc(=O)n(-c5cccc(C(F)(F)F)c5)c4c3c2)cn1` [Torin 2] is 0.147 ± 0.014; for `CN1C(=O)C(Cc2c[nH]c3ccccc23)NC1=S` (stereo not given) [Necrostatin-1] it is 1.154 ± 0.0058; for `CCn1c(N)c(C(=O)NC)c(=O)c2ccc(C#CC(C)(O)COC)nc21` (stereo not given) it is 0.951 ± 0.15. The figure for `Cc1ccc(-n2sc(=O)n(Cc3ccc(F)cc3)c2=O)cc1` is 1.03 ± 0.086. In the case of `C=CC(=O)Nc1cc(Nc2nccc(-c3c[nH]c4ccccc34)n2)c(OC)cc1N(C)CCN(C)C` it was 0.913 ± 0.049; in that of `O=C(NC[C@H](O)CN1CCc2ccccc2C1)c1cc(NC2COC2)ncn1`, 1.09 ± 0.029; in that of `Cn1c(Nc2ccc(C(F)(F)F)cc2)nc2cc(Oc3ccnc(-c4ncc(C(F)(F)F)[nH]4)c3)ccc21`, 0.9528 ± 0.0094. `CN[C@@H](C)C(=O)N[C@H](C(=O)N1CCC[C@H]1C(=O)Nc1snnc1-c1ccccc1)C1CCCCC1`: the relative cell viability was determined as 0.229 ± 0.13. The figure for `CC[C@@H]1/C=C(\C)C[C@H](C)C[C@H](OC)[C@H]2O[C@@](O)(C(=O)C(=O)N3CCCC[C@H]3C(=O)O[C@H](/C(C)=C/[C@@H]3CC[C@@H](O)[C@H](OC)C3)[C@H](C)[C@@H](O)CC1=O)[C@H](C)C[C@@H]2OC` [Ascomycin (FK520)] is 1.16 ± 0.12.

With `CN(NC(=O)CC(=O)NN(C)C(=S)c1ccccc1)C(=S)c1ccccc1` [Elesclomol (STA-4783)], the relative cell viability came out at 0.0115 ± 0.0045. `O=C(O)c1ccccc1` [Benzoic Acid] had a relative cell viability of 1.26 ± 0.07. In turn, `O=C(O)CCNC(=O)c1ccccc1` [Betamipron] yielded a relative cell viability of 0.9 ± 0.089. In the case of `COc1cc(N2CCC(N3CCN(C)CC3)CC2)ccc1Nc1ncnc(Nc2ccccc2S(=O)(=O)C(C)C)n1` it was 0.887 ± 0.056; in that of `Cc1cc(Nc2ccc(NC(=O)c3ccc(Nc4ccnc5ccccc45)cc3)cc2)nc(N)n1`, 0.227 ± 0.023. In turn, `CN(C)CCCNC(=O)c1ccc(-c2cc(O)c3ncccc3c2)cc1` gave a relative cell viability of 0.898 ± 0.27. As to `CC(C)(CO)c1cc2cc(NC(=O)C3(c4ccc5c(c4)OC(F)(F)O5)CC3)c(F)cc2n1C[C@@H](O)CO`, the relative cell viability worked out at 1.14 ± 0.18. In turn, `Cc1ccc(NC(=O)C2(c3ccc4c(c3)OC(F)(F)O4)CC2)nc1-c1cccc(C(=O)O)c1` [VX-809 (Lumacaftor)] came in with a relative cell viability of 0.144 ± 0.025. For `C[C@]1(c2nc3c(C(N)=O)cccc3[nH]2)CCCN1` [Veliparib (ABT-888)], the relative cell viability is 1.02 ± 0.44. The figure for `CN1CCN(C2CCN(C(=O)Nc3cc(Oc4ccc(NC(=O)C5(C(=O)Nc6ccc(F)cc6)CC5)c(F)c4)ccn3)CC2)CC1` [Golvatinib (E7050)] is 1.15 ± 0.079; for `COc1ccc(-c2cc(=O)c3c(O)cc(O)cc3o2)cc1O` [Diosmetin] it is 1.35 ± 0.14.

Molecule `O=c1cc(CN2CCOCC2)occ1OCCCCCSc1ccnc2cc(C(F)(F)F)ccc12` had a relative cell viability of 1.29 ± 0.14. `CC/C(=C(\c1ccc(O)cc1)c1ccc(OCCNC)cc1)c1ccccc1` [Endoxifen HCl] showed a relative cell viability of 1.16 ± 0.081. Molecule `CC/C(=C(\c1ccccc1)c1ccc(OCCN(C)C)cc1)c1ccccc1` [Tamoxifen Citrate] displayed a relative cell viability of 1.26 ± 0.064.

On to `CN(C)Cc1c(C(=O)NCCOc2ccc(C(=O)NO)cc2)oc2ccccc12`, for which the relative cell viability stood at 0.153 ± 0.054. `O=C(Nc1c[nH]nc1-c1nc2ccc(CN3CCOCC3)cc2[nH]1)NC1CC1` registered a relative cell viability of 0.3 ± 0.036.

For the molecule `O=[N+]([O-])c1ccc2c(c1)S(=O)(=O)C=C2` [Stattic], the relative cell viability was found to be 1.03 ± 0.043. In the case of `N#Cc1cc(CN2CCC(Nc3ncnc4sc(Cl)cc34)CC2)ccc1F` it was 1.42 ± 0.079; in that of `C[C@]12CC[C@@H]3c4ccc(OC(=O)c5ccccc5)cc4CC[C@H]3[C@@H]1CC[C@@H]2O` [Estradiol Benzoate], 1.19 ± 0.14. On to `CCN(CC)Cc1ccc2cc(COC(=O)Nc3ccc(C(=O)NO)cc3)ccc2c1` [Givinostat (ITF2357)], for which the relative cell viability turned out to be 0.156 ± 0.0025.

Molecule `COc1ccc(Cn2ccc3ccc(C(=O)NO)cc32)cc1` came in with a relative cell viability of 0.909 ± 0.14. The molecule `CCN(CC)CCNC(=O)c1ccc(N)cc1` [Procainamide HCl] yielded a relative cell viability of 0.954 ± 0.032.

`OCc1ccc(O[C@@H]2O[C@H](CO)[C@@H](O)[C@H](O)[C@H]2O)cc1` [Gastrodin] registered a relative cell viability of 1.354 ± 0.0026.

In turn, `CN(C)Cc1cccc(N/C(=C2\C(=O)Nc3cc(C(N)=O)ccc32)c2ccccc2)c1` yielded a relative cell viability of 0.7302 ± 0.0057.

`CCS(=O)(=O)Nc1ccc2c(c1)/C(=C(/Nc1ccc(CN3CCCCC3)cc1)c1ccccc1)C(=O)N2` [Hesperadin]: the relative cell viability came to 0.112 ± 0.0022. The figure for `COC(=O)c1ccc2c(c1)NC(=O)/C2=C(\Nc1ccc(N(C)C(=O)CN2CCN(C)CC2)cc1)c1ccccc1` [Nintedanib (BIBF 1120)] is 0.761 ± 0.038; for `CC(C)[C@H](C(=O)Nc1ccc(C(=O)NO)cc1)c1ccccc1` it is 0.138 ± 0.015; for `CC(=O)Nc1ccc(C(=O)Nc2ccccc2N)cc1` [CI994 (Tacedinaline)] it is 1.17 ± 0.1. `CCCCN(Cc1ccc(C(=O)NO)cc1)C(=O)Nc1ccccc1` [Nexturastat A]: the relative cell viability turned out to be 1.06 ± 0.17.

The molecule `CCn1cc(-c2ccnc3[nH]c(-c4cccc(CN(C)C)c4)cc23)c(-c2ccc(NC(=O)N(C)C)cc2)n1` showed a relative cell viability of 0.94 ± 0.099. The figure for `COc1ccccc1-c1cc(Nc2cccc(CS(N)(=O)=O)c2)ncn1` is 1.11 ± 0.029; for `CN(C)C(=O)Nc1cccc(-c2ccc(N(C)C)cc2)c1` [Atglistatin] it is 1.37 ± 0.12; for `O=C(Nc1cc(C(F)(F)F)ccc1N1CCCCC1)c1ccncc1` it is 1.07 ± 0.016.

For `CC(C)n1nc(-c2ccc3oc(N)nc3c2)c2c(N)ncnc21`, the relative cell viability is 0.387 ± 0.022. Turning to `CC1(C)CCC[C@]2(C)[C@H]3CC(=O)O[C@]3(C)CC[C@@H]12` [Sclareolide], the relative cell viability is 0.9838 ± 0.007.

`Cc1c(CN2CCN(C(=O)[C@H](C)O)CC2)sc2c(N3CCOCC3)nc(-c3cnc(N)nc3)nc12` had a relative cell viability of 0.546 ± 0.022.

The molecule `COc1ccc(-c2nc(N3CCOCC3)c3sc(CN(C)c4ncc(C(=O)NO)cn4)cc3n2)cn1` returned a relative cell viability of 0.132 ± 0.013. Molecule `CS(=O)(=O)N1CCN(Cc2cc3nc(-c4cccc5[nH]ncc45)nc(N4CCOCC4)c3s2)CC1` displayed a relative cell viability of 1.17 ± 0.013.

`Cc1c(Cc2ccc3ccccc3n2)c2cc(F)ccc2n1CC(=O)O` showed a relative cell viability of 1.08 ± 0.055. The figure for `CN1C(C(=O)Nc2ccccn2)=C(O)c2sccc2S1(=O)=O` [Tenoxicam] is 1 ± 0.051. In the case of `O=C(COc1ccc(C(=O)c2ccccc2)cc1)NC1CCN(Cc2ccccc2)CC1` [AdipoRon] it was 0.881 ± 0.096; in that of `CN1CCN(c2ccc3nc(-c4c(N)c5c(F)cccc5[nH]c4=O)[nH]c3c2)CC1` [Dovitinib (TKI-258, CHIR-258)], 0.85 ± 0.018. As for `CN1CCN(c2ccc3nc(-c4c(N)c5c(F)cccc5[nH]c4=O)[nH]c3c2)CC1` [Dovitinib (TKI-258) Dilactic Acid], the relative cell viability is 0.6208 ± 0.0046. In turn, `CN1CCN(c2ccc3nc(-c4c(N)c5c(F)cccc5[nH]c4=O)[nH]c3c2)CC1` [Dovitinib (TKI258) Lactate] came in with a relative cell viability of 0.67 ± 0.011. The figure for `Cc1ccc(C(=O)c2cc(O)c(O)c([N+](=O)[O-])c2)cc1` [Tolcapone] is 1.05 ± 0.076; for `C=CC(=O)Nc1ccc2ncnc(Nc3cccc(Br)c3)c2c1` it is 1.48 ± 0.24; for `NC(=S)N/N=C/c1ncccc1N` [Triapine] it is 1.17 ± 0.017.

The molecule `COc1cc(Nc2ncc(F)c(Nc3ccc4c(n3)N(COP(=O)(O)O)C(=O)C(C)(C)O4)n2)cc(OC)c1OC` [Fostamatinib (R788)] showed a relative cell viability of 0.843 ± 0.025. The figure for `C/C(=C\c1ccc(C(=O)O)cc1)c1ccc2c(c1)C(C)(C)CCC2(C)C` [TTNPB (Arotinoid Acid)] is 1.11 ± 0.1; for `CO[C@H]1C[C@@H]2CC[C@@H](C)[C@@](O)(O2)C(=O)C(=O)N2CCCC[C@H]2C(=O)O[C@H]([C@H](C)C[C@@H]2CC[C@@H](OP(C)(C)=O)[C@H](OC)C2)CC(=O)[C@H](C)/C=C(\C)[C@@H](O)[C@@H](OC)C(=O)[C@H](C)C[C@H](C)/C=C/C=C/C=C/1C` [Ridaforolimus (Deforolimus, MK-8669)] it is 1.07 ± 0.074; for `CC1=CC(=O)c2ccccc2C1=O` [Menadione] it is 0.9362 ± 0.0074. In the case of `CC(=O)Nc1ccccc1` [Acetanilide] it was 1.17 ± 0.044. In turn, `CC(C)(C)C(=O)Nc1ccc2c(c1)C(=O)C(=O)c1ccccc1-2` had a relative cell viability of 0.0728 ± 0.012.

As for `NC(=O)CCCSc1nc(N)nc(-c2c(Cl)cc3c4c(cccc24)COC3)n1`, the relative cell viability was 0.19 ± 0.026.

Turning to `Cc1[nH]c2ccccc2c1CCNC(=O)c1cccs1`, the relative cell viability was 1.19 ± 0.067. As to `O=C(/C=C/c1cccc(S(=O)(=O)Nc2ccccc2)c1)NO` [Belinostat (PXD101)], the relative cell viability is 0.216 ± 0.019. Take `Cc1[nH]c2ccccc2c1CCNCc1ccc(/C=C/C(=O)NO)cc1` [Panobinostat (LBH589)]: the relative cell viability amounted to 0.12 ± 0.019.

On to `Cn1cc(-c2ccncc2)c(-c2ccc(OCc3ccc4ccccc4n3)cc2)n1`, for which the relative cell viability came out at 1.13 ± 0.025.

`COc1cc(Br)c(Nc2nc(-c3c(C)nc4ncccn34)cs2)c(Br)c1`: the relative cell viability was 0.601 and 0.575. The figure for `CC(ONC(=O)c1cc(C(F)(F)F)cc(C(F)(F)F)c1)C(=O)Nc1ccc(Cl)cc1` (stereo not given) is 1.02 ± 0.094. `O=C(Nc1ccccc1)c1ccccc1O` [Salicylanilide] came in with a relative cell viability of 1.147 ± 0.0051. Take `O=C(Nc1cc(C(F)(F)F)cc(C(F)(F)F)c1)c1cc(Cl)ccc1O`: the relative cell viability was determined as 0.0996 ± 0.0025. Regarding `CN1CCN(Cc2ccc(-c3cnc4[nH]cc(-c5ccc6[nH]ccc6c5)c4c3)cc2)CC1`, the relative cell viability came out at 0.791 ± 0.033. In the case of `CCNC(=O)c1[nH]nc(-c2cc(Cl)c(O)cc2O)c1-c1ccc(OC)cc1` it was 0.348 ± 0.025; in that of `CCNC(=O)c1noc(-c2cc(C(C)C)c(O)cc2O)c1-c1ccc(CN2CCOCC2)cc1`, 0.176 ± 0.04. `CCNC(=O)c1noc(-c2cc(Cl)c(O)cc2O)c1-c1ccc(OC)cc1` had a relative cell viability of 0.15572 ± 2.3e-05.

The record behind these values is the supplement of paper PMC9399229.
